Bioassay records as filed in PubChem BioAssay.
MITF inh: blocks human microphthalmia-associated transcription factor; 0.91% of 650,000 active; inhibition, % at 2.6 µM; AlphaScreen MITF homodimerization, bead proximity signal; AID 1259374; in the data active = inhibition above about 50%
GPR151 activ: activates the human receptor GPR151 | Q8TDV0 | PathHunter beta-arrestin GPR151 cells, luminescence | activation, % at 11.2 µM | 1% of 650,000 active | AID 1508602; in the data active = activation above about 4.9%
TEAD-YAP inh: TEAD-YAP interaction inhibition | HEK-TIYL cells, TEAD-Gal4/YAP UAS-luciferase luminescence | inhibition, % at 9.12 µM | 1.4% of 640,000 active | AID 1259422; in the data active = inhibition above about 32%
FBW7 activator: activators of human E3 ligase FBW7. Q969H0. AlphaScreen FBW7–phospho-cyclin E peptide binding, activator screen. normalized activity (activation), % at 26.1 µM. 0.13% of 650,000 active; in the data active = normalized activity above about 1.9%;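 also: purified mutant Fbw7 with reduced substrate affinity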
Target sequence (Q969H0 whole entry, looked up): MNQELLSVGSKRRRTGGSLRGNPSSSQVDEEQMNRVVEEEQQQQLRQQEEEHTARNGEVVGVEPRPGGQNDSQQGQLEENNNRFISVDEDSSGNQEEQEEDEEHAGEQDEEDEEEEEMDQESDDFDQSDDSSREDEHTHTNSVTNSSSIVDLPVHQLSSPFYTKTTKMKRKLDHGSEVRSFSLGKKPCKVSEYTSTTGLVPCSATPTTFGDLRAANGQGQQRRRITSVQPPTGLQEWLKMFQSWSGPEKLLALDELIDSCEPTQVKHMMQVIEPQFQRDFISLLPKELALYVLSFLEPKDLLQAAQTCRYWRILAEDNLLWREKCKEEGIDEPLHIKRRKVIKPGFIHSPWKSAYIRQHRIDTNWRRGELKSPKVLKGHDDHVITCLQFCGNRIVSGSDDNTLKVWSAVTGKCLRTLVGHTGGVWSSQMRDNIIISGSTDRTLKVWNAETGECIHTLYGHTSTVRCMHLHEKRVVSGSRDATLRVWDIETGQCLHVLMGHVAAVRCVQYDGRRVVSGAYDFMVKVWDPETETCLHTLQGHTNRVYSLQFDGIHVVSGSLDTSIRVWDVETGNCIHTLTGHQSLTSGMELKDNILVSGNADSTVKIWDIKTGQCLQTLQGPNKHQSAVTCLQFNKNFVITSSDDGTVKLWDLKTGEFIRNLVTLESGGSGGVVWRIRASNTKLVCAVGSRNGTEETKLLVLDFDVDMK
A number is an active result; . = inactive. An excerpt weighted towards active compounds, which were near 3.4% of everything screened.

SMILES | MITF inh | GPR151 activ | TEAD-YAP inh | FBW7 activator
COC(=O)CCNc1ncnc2scc(-c3ccc(C)cc3)c12 | . | . | 36 | .
Cc1ccc(C)c2c1-c1ccccc1S(=O)(=O)N2S(=O)(=O)c1ccc2ccccc2c1 | . | . | . | .
O=C(N/N=C/c1ccccc1Cl)c1cccs1 | . | . | . | .
CCOc1cc(/C=C2\C(=O)ON=C2c2ccccc2)ccc1OCc1ccccc1 | 57 | . | . | .
COc1ccc(N2CCN(c3nc(C)nc4sc(C)c(C)c34)CC2)cc1 | . | . | . | .
O=c1cc2ncc(-c3[nH]ncc3[N+](=O)[O-])cn2[nH]1 | . | . | . | .
NC(N)=NC(N)=Nc1cccc([N+](=O)[O-])c1 | . | . | . | .
CC(Nc1ccc(C(F)(F)F)cc1[N+](=O)[O-])C(=O)O (centres undefined) | . | . | . | .
CCCCCN(C(=O)NC(=O)Nc1cccc2ccccc12)S(C)(=O)=O | . | . | . | .
O=C(C1CC1)N1CCc2ccc(NS(=O)(=O)c3ccc4c(c3)OCCO4)cc21 | . | . | 48.1 | .
Cc1cc(C2C(C#N)=C(N)N(N(C)C)C3=C2C(=O)CC(c2ccccc2)C3)c(C)s1 (centres undefined) | . | . | 55 | .
CCOc1cc(/C=C2\C(=O)ON=C2c2ccccc2)ccc1OC | 57.7 | . | . | .
CN(Cc1nccs1)c1nc2nonc2nc1NCc1ccccc1 | . | . | . | .
Cc1ccc(C(=O)NCC2CCCN2S(=O)(=O)c2ccccc2)cc1C (centres undefined) | . | . | . | .
Cc1cc(NC(=O)CSc2nc3ccccc3c(=O)n2CCCC(=O)NCCc2ccccc2)n[nH]1 | . | . | . | .
CCc1ccc(-n2c(=S)sc3c(=O)n(-c4ccccc4)c(SCc4cccc([N+](=O)[O-])c4)nc32)cc1 | . | . | . | .
Cc1cc(C(=O)NNC(=O)C(O)(c2ccccc2)c2ccccc2)cs1 | . | . | . | 1.9
CCn1nc(C(=O)N(CC2CCCO2)c2nc3ccc(C)cc3s2)cc1C (centres undefined) | . | . | . | .
O=C(CSc1ccc(-c2ccccn2)nn1)Nc1ccc(Br)cc1 | . | . | . | .
COc1ccc(/C=N/Nc2ccc(C(=O)O)cc2)cc1Br | . | . | 45.4 | .
CC(C)n1cnc2c(Nc3ccc4c(c3)OCO4)nc(Nc3ccc(-n4ccnc4)cc3)nc21 | . | . | 39.3 | .
C=CCNC(=O)/C(C#N)=C/c1c(Oc2ccccc2C)nc2c(C)cccn2c1=O | . | . | 40.7 | .
Cc1nc2ccccn2c1C(=O)N/N=C/c1c(O)ccc2ccccc12 | . | . | 71 | .
COc1ccc2c(c1)CC(c1nc3cc(-c4cn[nH]c4C)ccc3c(=O)[nH]1)CO2 (centres undefined) | . | . | 40 | .
CCN1CCn2c3c(c4cc(Br)ccc42)CCCC31 (centres undefined) | . | . | . | .
SMILES | MITF inh | GPR151 activ | TEAD-YAP inh | FBW7 activator
Cc1ccccc1OCC(=O)N/N=C/c1ccc(O)cc1 | . | . | . | .
O=[N+]([O-])c1ccccc1S(=O)(=O)N1CCN(C2CCCC2)CC1 | . | . | . | .
COC(=O)CSCC(=O)Nc1nc2ccccc2s1 | . | . | . | .
COc1cc(C(C)=O)ccc1OCC(=O)N1CCN(C(C)=O)CC1 | . | . | . | .
COc1ccccc1N1CCN(c2ccc(-c3ccccc3)nn2)CC1 | . | . | 87.9 | .
CNS(=O)(=O)c1cccc(C(=O)OCc2ccc([N+](=O)[O-])cc2)c1 | . | . | . | .
COC(=O)COc1cccc2c1ccc1c3c(c(=O)oc12)CCCC3 | . | . | . | .
COC(=O)c1cc(-c2c(C)nn(-c3ccccc3)c2C)n[nH]1 | . | . | . | .
CCC(=O)c1ccc(OCC(=O)NC23CC4CC(CC(C4)C2)C3)cc1 | . | . | . | .
Nc1nc(Cl)cc(NC2CCN(Cc3ccccc3)CC2)n1 | . | . | . | .
CC(c1ccccc1)C1CC(=O)N(c2ccc(Cl)cc2)C1=O (centres undefined) | . | . | . | .
O=S(=O)(c1ccc(Cl)s1)N1CCCCCC1 | . | . | . | .
CC(=O)NNc1nc(-c2ccc(Sc3ccccc3)cc2)cs1 | . | . | . | .
Cc1cnc(Nc2ccc(N3CCOCC3)cc2)nc1Nc1ccccc1C(N)=O | . | . | 93.0 | .
Clc1cccc(/C=N/Nc2ncnc3nc[nH]c23)c1 | . | . | 58.0 | .
CC(C)(C)c1ccc(C(=O)Nc2ccc(S(=O)(=O)N3CCCCC3c3cccnc3)cc2)cc1 (centres undefined) | . | . | 43 | .
CC(C)(C)NC(=O)CSc1nc(-c2ccccc2)cs1 | . | . | 62 | .
Cc1nn(C)c(C)c1S(=O)(=O)N(CC(=O)N1CCCCC1C)c1ccc(C(C)C)cc1 (centres undefined) | . | . | . | .
O=C(COc1cc(Cl)ccc1Cl)N(Cc1ccccc1)c1cccc([N+](=O)[O-])c1 | . | . | . | .
COc1ccccc1CNC(=O)c1cc2c(=O)[nH]c3ccccc3c2n1C | . | . | . | 4.8
Cc1cc(C)c2c(N)c(C(=O)Nc3ccccc3)sc2n1 | . | . | . | .
COc1cc(NC(=O)c2sc3ncnc(N4CCN(c5ccccc5F)CC4)c3c2C)cc(OC)c1OC | . | . | 32 | .
NC(=O)c1c(NC(=O)c2cc3ccccc3o2)sc2c1CCCC2 | . | . | 46 | .
CCOc1ccc(Nc2nc(C3(C)CC(CC(C)C)C(=O)O3)cs2)cc1 (centres undefined) | . | . | . | .
O=C(c1cc(Cl)cc(Cl)c1)N1CCN(C(=O)c2cc(Cl)cc(Cl)c2)CC1 | . | . | . | .
SMILES | MITF inh | GPR151 activ | TEAD-YAP inh | FBW7 activator
COc1ccc(C(=O)NC(C(=O)O)C23CC4CC(CC(C4)C2)C3)cc1 (centres undefined) | . | . | . | .
O=C1CCCN1CCCNc1nc(NCCO)c2ncn(C3CCCCC3)c2n1 | . | . | . | 1.9
COC(=O)c1ccc(N/C=C/C(=O)c2cccs2)cc1 | . | . | 53.1 | .
Cc1ccc(/C(O)=C2\C(=O)C(=O)N(c3nccs3)C2c2ccc(C)cc2)cc1 (centres undefined) | . | . | . | .
CCOC(=O)CSc1ccc(C(=O)NCCC2=CCCCC2)cc1[N+](=O)[O-] | . | . | . | .
O=[N+]([O-])c1cccc(S(=O)(=O)CC(Cl)c2ccccc2)c1 (centres undefined) | . | . | . | .
CCCc1ccc(C2=NNC(=NC)SC2)cc1 | . | . | 97 | .
O=C1c2c(Cl)c(Cl)c(Cl)c(Cl)c2C(=O)N1c1ccc([N+](=O)[O-])cc1 | . | . | . | .
CC(=O)Nc1ccc(Nc2nc(-c3ccc(N4CCOCC4)nc3)nc3c2ncn3-c2ccsc2)cc1 | . | . | 43 | .
COc1ccccc1N1CCN(C(=O)CN2CC=C[C@@H]2C(=O)NCCc2ccccc2)CC1 | . | . | 42 | .
